Results as given in PubChem BioAssay AID2530 (National Center for Advancing Translational Sciences (NCATS), 2010).
Records with an inconclusive call do not appear. The source made the active and inactive calls. Calls follow the shape of the dose curve; as a rule, active = well fitted inhibition curve with a large enough effect; inconclusive = small, poorly fitted or top-dose-only effect; inactive = flat fitted curve, though single readings scatter.

Molecular target: Luciferin 4-monooxygenase (Photuris pensylvanica) (UniProt Q27757)
Assay: Secondary Assay for Luciferase (Kinase-Glo TM) Inhibition Counterscreen;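 as to activity, negative = inhibition: 0% = DMSO only and -100% = 40 µM SIB 1757 full inhibition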
Details: Kinase-Glo luciferase enzyme, luminescence; series mostly up to 58.1 µM; activity, negative = inhibition: at the top concentration
Summary of the method: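 Inhibition was fitted with the Hill equation after normalizing luminescence to DMSO (basal) and 40 uM SIB 1757 (full inhibition). Kinase-Glo luciferase ran for 8 min at room temperature in imidazole buffer pH 7.2 with KCl, MgCl2 and 10 uM ATP.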
Potency is read from the fitted curve at half-maximal effect.

| SMILES | activity, negative = inhibition | Potency |
| --- | --- | --- |
| Cc1ccc(NS(=O)(=O)c2ccc3c(c2)CC(=O)N3C)cc1C | 2.38% (inactive) | – |
| Cc1cc(N2C(=O)c3ccccc3C2=O)n[nH]1 | 1.57% (inactive) | – |
| COc1ccc(NS(=O)(=O)c2ccc3c(c2)CCC(=O)N3)cc1 | 1.39% (inactive) | – |
| Nc1ccc2nc(-c3ccccc3)sc2c1 | – | 11.6 µM (active) |
| O=C1CCc2cc(S(=O)(=O)Nc3ccccc3Cl)ccc2N1 | -4.09% (inactive) | – |
| Cc1ccc(S(=O)(=O)/N=C2/C=C(Sc3ncn[nH]3)C(=O)c3ccccc32)cc1 | -6.43% (inactive) | – |
| CN=c1scc(-c2ccco2)n1/N=C/c1ccc(O)c(O)c1 | -14.5% (inactive) | – |
| Cc1ccc(NS(=O)(=O)c2cc3c(cc2N2CCCCC2)NC(=O)CC3)cc1C | -1.98% (inactive) | – |
| O=C1c2ccccc2C(=O)N1c1cccc(O)c1 | -6.54% (inactive) | – |
| Cc1ccc(NS(=O)(=O)c2cc3c(cc2-c2ccco2)NC(=O)CO3)cc1C | 3.64% (inactive) | – |
| CCOC(=O)C(C(C)=O)c1c(Br)c(O)c(O)c2c(C(=O)c3ccc(C)cc3)coc12 (stereo not drawn) | -3.92% (inactive) | – |
| O=S1(=O)N=C(Oc2ccccc2Cl)c2ccccc21 | 0.85% (inactive) | – |
| O=c1[nH]c2ccccc2n2c(-c3ccccc3)nnc12 | -2.79% (inactive) | – |
| Cc1ccc(NS(=O)(=O)c2cccc(Cl)c2)cc1C | 2.39% (inactive) | – |
| COc1ccccc1NS(=O)(=O)c1ccc2c(c1)CCC(=O)N2 | 1.44% (inactive) | – |
| Cc1ccc(-c2nc3cnccn3c2Nc2ccc(C(C)C)cc2)o1 | 1.88% (inactive) | – |
| Cc1ccc(NS(=O)(=O)c2cc3c(cc2-c2ccccc2)NC(=O)CO3)cc1C | -0.564% (inactive) | – |
| Brc1ccc(N=Nc2ccc3ccccc3n2)cc1 | – | 7.3 µM (active) |
